High-throughput results deposited in PubChem BioAssay by National Center for Advancing Translational Sciences (NCATS).
Rows were chosen to be rich in hits. Some 5.7% of all compounds tested hit in one or more screens of this group.
HepG2 viability: counter-screen for TGF-b inhibitors: cytotoxicity in HepG2 cells; HepG2 CAGA-GFP viability, ATP luminescence, 18 h; Potency, µM (top dose mostly 46.1 µM), for the others: at the highest dose activity change, negative = cytotoxicity, hits mostly cytotoxic; hit rate 0.76% among 410,000; AID 588856; note: potency is the fitted concentration of half-maximal effect
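HepG2 CAGA-GFP cells (1000/well, DMEM with 1% FBS) received compound, then TGF-beta at 500 pg/mL final, and were incubated 18 hours at 37 degrees C. Viability was read by CellTiter-Glo luminescence. Media-only wells were set as complete cell-killing and DMSO as no toxicity.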
IL1B secr inh: inhibitors of inflammasome signaling (IL-1 beta secretion); THP-1 LPS/ATP IL-1B secretion, AlphaLISA, 16 h; hits give low values; activity change, % at 57.5 µM; hit rate 4.7% among 360,000; in the data active = activity change below about -50%; inconclusive = mostly about -30% to -49%; note: % is set by controls: 0 for no effect and ±100 for the full control effect
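Secreted IL-1B measured by AlphaLISA bead assay after 16 h compound exposure of THP-1 cells; compounds (final up to 57.5 uM) added 1 h before LPS (250 ng/mL) and ATP (1.25 mM) stimulation; lower signal means less secretion.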
ATXN2 expr inh: ATXN2 expression inhibition; AID 1745845; Potency, µM (highest dose often 57 µM), for inactives: top-dose activity change, negative = inhibition, actives largely listed as inhibitors; HEK-293 ATXN2-luciferase reporter, luminescence, 24 h; hit rate 0.72% among 360,000; note: potency is the fitted concentration of half-maximal effect; % is set by controls: 0 for no effect and ±100 for the full control effect; nearly all actives have a fitted effect of over 55% in size
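qHTS (up to 57 uM final) was run with 24 h compound exposure of reporter cells at 37 °C. Each well was multiplexed: SteadyGlo luminescence measured ATXN2-luciferase expression after a fluorogenic Gly-Phe-AFC viability readout (25 uM final).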
TGFb SMAD3 inh: TGF-b pathway inhibition | HepG2 CAGA-GFP TGF-b/SMAD3 reporter, GFP fluorescence, 18 h; TGF-beta stimulated, 500 pg/mL final | Potency, µM (titrated, usually from 46.1 µM), inactives show at the top dose activity, negative = inhibition, hits mostly inhibitors | hit rate 1.2% among 410,000 | AID 588855; note: potency is the fitted concentration of half-maximal effect; % is set by controls: 0 for no effect and ±100 for the full control effect; nearly all actives have a fitted effect of over 65% in size
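Inhibition was scored as loss of TGF-beta-induced (500 pg/mL final, 18 hours, 37 degrees C) GFP in HEPG2 cells carrying a CAGA-GFP reporter, in DMEM with 1% FBS. Well GFP was summed per cell; Activity was normalised to unstimulated and stimulated DMSO wells, then concentration-response fitting.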
S2 tox: viability counter-screen for ATXN expression inhibitors | hit rate 0.49% among 400,000 | S2 cells (HEK-293 line with an ATXN2-luciferase reporter) viability, CellTiter-Fluor protease fluorescence, 24 h | AID 651635 | Potency, µM (titrated, usually from 56.7 µM), usual class: cytotoxic; note: potency is the fitted concentration of half-maximal effect; nearly all actives have a fitted effect of over 40% in size
Numbers without * were called inactive; i = inactive; u = inconclusive; x = not tested or not shown. Unless noted, calls come from the whole dose curve; as a rule, active = well fitted curve in the direction sought with a large enough effect; inconclusive = small, poorly fitted or top-dose-only effect, or another doubt; inactive = no such curve, though single readings can be large; an effect the other way counts as inactive or inconclusive.

SMILES | HepG2 viability | IL1B secr inh | ATXN2 expr inh | TGFb SMAD3 inh | S2 tox
CN(C)c1ccc(/C=C/c2ccnc3ccc(-c4ccccc4)cc23)cc1 | 5% | x | x | 14% | x
NC[C@@H]1O[C@@H](O[C@H]2[C@@H](O)[C@H](O[C@@H]3[C@@H](O)[C@@H](N)C[C@H](N)[C@H]3O[C@H]3O[C@H](CN)[C@@H](O)[C@@H](O)[C@H]3N)O[C@H]2CO)[C@H](N)[C@@H](O)[C@@H]1O | x | x | 2% | x | i
CC(C)(C)c1ccc(C(=O)Nc2ccccc2NC(=O)c2ccco2)cc1 | -7% | -54* | 1% | u | i
C[C@@H]1CN([C@H](C)CO)C(=O)c2c(c3ccccc3n2C)-c2ccccc2CO[C@H]1CN(C)Cc1ccc(C(F)(F)F)cc1 | 20µM* | u | u | u | 28µM*
COc1cc(OC)c(OC)cc1CN1CCc2nc(Nc3ccc4c(c3)OCCO4)ncc2C1 | -12% | x | -1% | -21% | x
Cc1ccc(-n2nnnc2SCC(=O)NC2CCCc3ccccc32)cc1 (centres undefined) | -8% | 1 | 5% | -19% | i
COc1cc(=O)n2c(c1C(=O)NC(C)c1ccco1)CCN(CC=C(C)C)CC2 (centres undefined) | x | x | x | x | i
Cn1cc(C(=O)Nc2ccc(Cl)cc2)c(C(F)(F)F)n1 | -20% | 3 | x | 4% | i
COC1=C(Nc2ccc(O)cc2)C(=O)c2ccccc2C1=O | -84% | -64* | -17% | u | u
COc1ccc(NS(=O)(=O)c2ccc(C)c(NC(=O)NC3CCCCC3)c2)cc1 | 26% | -74* | 12% | -10% | i
Cc1ccnc2ccc(F)cc12 | 10% | x | x | 1% | x
O=C(Nc1ccc(N2CCOCC2)c(Cl)c1)c1c(F)c(F)c(F)c(F)c1F | 0% | -12 | 13µM* | -4% | i
N#C/C(=C/c1ccc(O)cc1)C(=O)NCc1ccc(Cl)cc1 | -33% | -65* | -18% | -22% | i
C(=C1c2ccccc2-c2ccccc21)c1ccncc1 | -9% | -78* | 5% | u | i
OCC1(Cc2cccc(F)c2)CCN(Cc2ccc3cccc(F)c3n2)CC1 | -37% | -72* | 0% | -23% | i
COc1ccc(C(C(=O)NC2CCCC2)N(Cc2ccco2)C(=O)c2snc(C(N)=O)c2N)cc1OC (centres undefined) | 5% | -59* | 0% | 10% | i
O=C(Nc1ccc(C(F)(F)F)cc1)c1cc(S(=O)(=O)NC2CCCCCC2)ccc1F | 11µM* | x | 32µM* | u | x
COCC(=O)Nc1cc(OC)cc(OC)c1 | 0% | 0 | -2% | -7% | i
CCCCC(=O)N(C)c1c(C)nc2ccc(C(=O)N3CCN(C(=O)c4ccco4)CC3)cn12 | 1% | -54* | -5% | 7% | i
Cc1cc(C)c(S(=O)(=O)Nc2ccc3oc4c(c3c2)CCCC4)cc1C | -89% | x | -36% | u | i
Cn1c(C(=O)NC2CC2)cc2c(=O)n(C)c3ccccc3c21 | -6% | -63* | -3% | -7% | i
Clc1ccc(-c2csc(=Nc3cccnc3)n2CCCn2ccnc2)cc1Cl | -45% | -88* | -35% | u | i
COc1ccc(OC)c(CNc2ncc(-c3cccc([N+](=O)[O-])c3)n2C)c1 | -38% | u | x | -8% | i
O=C(c1ccc2c(c1)N(Cc1ccc(F)cc1)C(=O)c1ccccc1S2=O)N1CCC(Cc2ccccc2)CC1 (centres undefined) | -8% | x | -36% | u | i
COC(=O)c1cc(OC)c(OC)cc1NC(=S)Nc1cc(Cl)ccc1OC | -1% | -22 | 3% | -28% | i
SMILES | HepG2 viability | IL1B secr inh | ATXN2 expr inh | TGFb SMAD3 inh | S2 tox
CCN(CC)CCNC(=O)c1c(C)n(-c2ccccc2)c2cc(Br)c(OC)cc12 | 20µM* | u | u | u | u
COc1ccc(C(=O)O/N=C(\N)c2ccccn2)cc1 | -42% | -10 | 11µM* | 6% | i
O=C(NNC(=S)Nc1cccc(C(F)(F)F)c1)c1cccc(Cl)c1 | -67% | -11 | u | u | u
O=C(NCC1CCN(Cc2ccccc2F)CC1)Nc1ccc(F)c(Cl)c1 | -27% | x | -38% | u | i
O=C(CCl)Nc1cc(SCC(O)CO)cc([N+](=O)[O-])c1 (centres undefined) | -90% | -101* | 4µM* | 2.8µM* | 8.9µM*
O=C(CNC(=S)N(Cc1ccccc1)Cc1ccccc1F)NCc1ccccc1 | -21% | -18 | -29% | u | u
COc1ccccc1-c1csc2ncnc(Sc3nnnn3C)c12 | -13% | x | -18% | u | i
CCn1c(/C=C/c2c(C)n(CC)c3ccccc23)nc2ccccc2c1=O | 25% | 29 | 2% | 15% | u
O=C(CCNc1cc(Cl)cc(Cl)c1)c1ccco1 | -24% | 18 | -6% | 3% | i
CC1(Cc2ccc(F)cc2)C(=O)Nc2c(Cl)ccc(Cl)c21 (centres undefined) | -4% | -59* | -21% | -17% | i
CN1CCN(c2oc(/C=C/c3ccc(F)cc3)nc2C#N)CC1 | -10% | x | x | x | x
Cc1cc(C)n(-c2nc(NCCCN(C)C)c3c4c(sc3n2)CCCC4)n1 | -191% | -28 | 22µM* | u | x
COCCCNC(=O)CCCCn1c(=O)c2ccccc2n(CC(=O)Nc2ccc(C)cc2C)c1=O | 0% | x | 4% | -16% | i
Cc1cc(C)c2cccc(N)c2n1 | -1% | 22 | 1% | 0% | i
Cc1nc(NCc2ccco2)c2c3c(sc2n1)CCC3 | -53% | -80* | 29% | u | i
Cc1nn(-c2ccccc2)c2c1N(CC(=O)N1CCN(c3ccc(F)cc3)CC1)C(=O)CS2 | -2% | x | -16% | -13% | i
COc1cc(NC(=O)c2csc(N)n2)cc(C(=O)Nc2cccc(C(F)(F)F)c2)c1 | -46% | 57 | u | u | 18µM*
Cc1cc(C)nc(SCC(=O)N/N=C\C(Br)=C\c2ccccc2)n1 | 13% | -13 | -27% | 2% | i
Cc1nc(N2CCCC2)ncc1C(=O)N1CCN(c2ccc(Cl)cc2)CC1 | -51% | x | -9% | u | i
Cc1ccc(Nc2nnns2)cc1 | -22% | -19 | 1% | 3% | i
CCCC(=O)Nc1nc2c(s1)CC(C(C)(C)C)CC2 (centres undefined) | -29% | x | 57% | 18% | i
CC[N+]1(CC(=O)c2ccc(Cl)cc2)CCCCC1 | 3% | x | x | 1% | x
CC(C)=CCC/C(C)=C/CNC(=O)C[C@H]1C[C@H](C(=O)N2CCCCC2)[C@@]2(C)c3[nH]c4cc(-c5ccco5)ccc4c3CCN2C1=O | -21% | -67* | u | u | u
